# Screens as filed in PubChem BioAssay.
# Cycloheximide cs – counter-screen hit for Shiga toxin inhibitors, cycloheximide; cell reporter, cycloheximide protein synthesis inhibition counterscreen; max response, %; actives 12% (n = 300,000); in the data active = max response mostly above about 13%, no sharp cut-off; inactive = mostly below about 14%; note: read at 38.3 µM for the half of the compounds with a filed dose; 0% is about no effect
# SARS PLpro yeast – blocks SARS-CoV papain-like protease in a yeast assay; S. cerevisiae expressing SARS-CoV PLpro, growth rescue; Potency, µM (doses to about 32.9 µM), for inactives: at the top dose activity, positive = growth rescue, hits mostly activators; actives 0.19% (n = 330,000); calls by dose curve; note: potency is the fitted concentration of half-maximal effect; 0% is about no effect; nearly all actives have a fitted effect of over 55% in size
# AMA1 RON2 block – inhibitors of Plasmodium falciparum AMA1-RON2 interaction; AlphaScreen AMA1-biotinylated RON2 peptide binding; Potency, µM (doses to about 58.2 µM), without a hit: top-dose activity change, negative = inhibition, hits mostly inhibitors; actives 0.2% (n = 360,000); AID 720542;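 note: potency is the fitted concentration of half-maximal effect; 0% = vehicle wells and -100% = peptide control; nearly all actives have a fitted effect of over 45% in size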
#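 AMA1 (3D7) with his tag at 25 nM final met compounds first, then biotinylated RON2 peptide at 25 nM; detection used donor plus acceptor beads, 10 µg/mL apiece, read by AlphaScreen after 30 min at room temperature.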
# Shiga inhibitor – inhibitors of Shiga toxin in Vero cells; Vero cells, Shiga toxin protein synthesis inhibition reporter; inhibition, % at 38.7 µM; actives 9.2% (n = 290,000); in the data active = inhibition mostly above about 28%, no sharp cut-off; inactive = mostly below about 43%; note: 0% is about no effect
# Pf growth 48h – P. falciparum growth inhibition at 48 hours (one generation). actives 5.9% (n = 310,000). P. falciparum luciferase growth in erythrocytes, 48 h. AID 504832. Potency, µM (highest dose often 28.7 µM), without a hit: top-dose activity change, negative = inhibition, hits mostly inhibitors; note: potency is the fitted concentration of half-maximal effect; % is set by controls: 0 for no effect and ±100 for the full control effect
#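 Read-out is firefly luciferase luminescence from an integrated reporter in P. falciparum, so falling signal marks reduced parasite growth. Infected erythrocytes were at 2% hematocrit and 0.1% parasitemia (final) in Albumax-supplemented RPMI 1640.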
# Pf growth 96h – P. falciparum growth inhibition at 96 hours. P. falciparum luciferase reporter growth, 96 h. Potency, µM (highest dose often 28.7 µM), without a hit: at the top dose activity change, negative = inhibition, actives largely listed as inhibitors. actives 6.9% (n = 320,000); note: potency is the fitted concentration of half-maximal effect; % is set by controls: 0 for no effect and ±100 for the full control effect
#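 Parasite growth measured via integrated firefly luciferase reporter in P. falciparum. Infected erythrocytes at 2% hematocrit, 0.05% parasitemia final were treated 96 hours at 37 C under 5% CO2, and luminescence was read.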
# * = called active by the depositor; u = inconclusive; x = no result shown. A selection: hits, their analogues and other compounds. The true share with any hit is near 19%. Unless noted, calls come from the whole dose curve; as a rule, active = well fitted curve in the direction sought with a large enough effect; inconclusive = small, poorly fitted or top-dose-only effect, or another doubt; inactive = no such curve, though single readings can be large; an effect the other way counts as inactive or inconclusive.
SMILES,Cycloheximide cs,SARS PLpro yeast,AMA1 RON2 block,Shiga inhibitor,Pf growth 48h,Pf growth 96h
CC(C)Oc1ccc(CNC(=S)Nc2ccccc2)cc1Cl,7.5,-2.2%,9.5%,x,-4.1%,u
N#C/C(=C\c1cc(O)c(O)c(O)c1)C(N)=O,-2.1,0.7%,u,-7.9,10.4µM*,u
Cn1nc(NC(=O)C(F)(F)F)c2nccnc21,x,x,13.1%,x,x,x
CC(=O)Nc1ccc(-c2ccc(NC(C)=O)c(O)c2)cc1O,18.3*,0.7%,0.0%,33.0*,109.0%,98.8%
Cc1ccc(-c2oc3ccccc3c(=O)c2O)cc1,14.3*,-13.8%,42.3%,9.3,3.7µM*,35.1%
CCOC(=O)c1c[nH]n(-c2ccccc2)c1=O,19.5,1.3%,5.2%,29.8*,33.8%,11.9%
COCC1CCCN(Cc2cn(-c3ccccc3)nc2-c2ccc3c(c2)OCO3)C1 (stereo unspecified),0.8,0.3%,-20.5%,12.3,9.28µM*,u
COc1cc(-c2nnc(-c3ccco3)o2)ccc1OCc1ccccc1,38.7*,-62.2%,3.1%,58.7*,u,-20.0%
COc1cccc(NC(=O)N2CCc3nc(Nc4ccc(C(C)C)cc4)ncc3C2)c1,x,x,-12.2%,x,x,x
COc1ccc(S(=O)(=O)N2CCCCC2)cc1NC(=O)CCNC(=O)c1ccco1,x,-5.5%,-14.0%,x,9.28µM*,u
Cc1cc(/C=N/NC(=O)c2ccncc2)c(C)n1-c1ccccc1,26.1*,1.0%,63.0%,22.8*,26.2%,u
COc1ccc(-c2[nH]ncc2/C=N/NC(=O)c2ccncc2)c(OC)c1,-8.9,-0.1%,13.2%,-22.2,-1.4%,0.0%
COC(=O)c1cccc(NC(=O)CSc2nnc(C)n2Cc2ccccc2)c1,-1.6,19.3%,15.7%,3.8,-0.4%,0.1%
CCN(CC)c1ccc(-c2sc(Nc3ccccc3)n[n+]2-c2ccc(F)cc2)cc1,18.2*,4.9%,104.8%,25.9*,-24.9%,9.28µM*
Nc1nc(-c2cccnc2)nc2sc3c(c12)CCCC3,30.6*,3.7%,5.6%,89.5,13.9%,-0.2%
CCN=C1NN=C(c2c[nH]c3ccccc23)CS1,32.2*,0.8%,-0.8%,38.4*,266.5%,-89.3%
Cc1cc(C)c(S(=O)(=O)NCc2cn3c(C)csc3n2)cc1C,9.8,1.5%,-7.6%,18.9,u,150.0%
CC1(C)OC(=O)C(=NNc2ccc(O)cc2)C(=O)O1,12.7*,u,-11.2%,41.5,58.7%,46.6%
COc1ccc(N=Cc2sc3ccccc3c2Cl)cc1,25.0*,3.5%,2.3%,13.0,32.1%,32.4%
O=C1NC[C@H](CC2CCCCC2)N(CCc2cccc(F)c2)C1=O,x,3.3%,38.9%,x,u,u
O=C1OC(Cc2ccccn2)C(O)=C1C1=NCCCN1 (stereo unspecified),27.6*,5.8%,-5.4%,80.8*,74.1%,133.0%
Cn1nc(NC(=O)C(F)(F)F)c2ncc(-c3ccc(Cl)cc3)nc21,41.2*,-1.6%,4.0%,67.8*,95.2%,41.7%
CCOc1ccc2nc(SCC(=O)Nc3cc4c(cc3C(C)=O)OCO4)[nH]c2c1,-1.1,5.9%,-14.9%,-6.8,-16.9%,13.1µM*
COC(=O)C1=C(C)N(C)C(C)=C(C(=O)OC)C1c1ccc(C(=O)OC)cc1,-0.3,-0.6%,3.7%,26.1,-12.3%,u
O=C(CSc1nc2ncccc2[nH]1)c1ccc(F)cc1,43.0*,-2.4%,7.8%,28.4,22.5%,122.0%
SMILES,Cycloheximide cs,SARS PLpro yeast,AMA1 RON2 block,Shiga inhibitor,Pf growth 48h,Pf growth 96h
CC(=O)Nc1ccnc(-c2cccnc2)n1,-3.5,-5.9%,-8.6%,-15.7,10.8%,136.6%
Cc1nn(Cc2ccccc2)c(C)c1NC(=O)CSc1nnc(-c2cc(Cl)ccc2O)n1C,1.1,4.7%,17.9%,24.1,u,x
COC(=O)Nc1ccc(NC(C)=O)cc1,-2.2,6.7%,-13.6%,-3.4,13.3%,47.3%
Cc1ccc2nc(-c3ccc4c(c3)NC(=O)CO4)cn2c1,42.2*,-0.5%,-5.4%,72.2*,152.7%,453.4%
COc1ccc(CCNC(=O)CC2(CC3=NS(=O)(=O)c4ccccc4N3)CCCC2)cc1OC,6.2,-3.4%,-5.0%,9.5,u,9.6%
CN(C)C(=O)CSc1nc2ccc(N3C(=O)c4ccccc4C3=O)cc2s1,0.9,0.0%,5.3%,-1.7,34.4%,3.9%
Cc1cc(=O)n2ccsc2n1,-1.3,-24.9%,-20.1%,-9.7,17.5%,13.1µM*
C#CCNC(=O)C1=C[C@@H](c2ccc3c(c2)OCO3)C[C@@H](OCc2ccc(CO)cc2)O1,x,x,9.2%,x,x,x
CC(=O)Nc1ccc(NC(C)=C(C#N)C#N)cc1,-3.1,-25.3%,12.4%,-9.0,19.2%,37.3%
O=C(NCc1ccccc1)c1ccc(C(=O)N(C2CCCCC2)C2CCCCC2)cc1,0.7,4.7%,8.6%,-11.6,x,9.28µM*
NC(=O)NCc1cccs1,-0.5,-0.1%,-17.2%,-10.5,7.7%,8.5%
COc1ccc(CCn2c(=N)c(C(=O)NCCN3CCOCC3)cc3c(=O)n4cccc(C)c4nc32)cc1OC,-8.4,4.0%,52.4%,-4.3,0.738µM*,0.415µM*
Cn1c(-c2c(N)n(CCc3ccccc3)c3nc4ccccc4nc23)nc2ccccc21,-1.4,-28.7%,120.8%,12.0,x,5.22µM*
Cc1ccc(COC(=O)c2nn(-c3ccccc3)nc2N)cc1,18.0*,-5.4%,60.3%,21.3,-7.5%,3.4%
COc1ccc(-c2ccc3c(c2)S(=O)(=O)c2cccc(C(=O)N4CCN(c5c(Cl)cncc5Cl)CC4)c2C3=O)cc1OC,x,3.3%,1.6%,x,x,x
Cc1cccc(OCC(=O)Nc2ccc3c(c2)nc(CCN2CCCCC2)n3C)c1,-1.9,u,0.7%,-6.9,u,u
O=[N+]([O-])c1cccc(/C=N/N2CCN(Cc3ccccc3)CC2)c1,27.4*,3.3%,-2.5%,82.6*,171.9%,u
O=C(COc1cc2oc(=O)c3c(c2cc1Cl)CCC3)NCC(O)c1ccccc1 (stereo unspecified),-4.2,1.9%,-15.5%,-4.3,-0.3%,13.1µM*
O=C(COC(=O)c1ccc[nH]c1=O)NC1CCCc2ccccc21 (stereo unspecified),1.2,0.2%,-0.7%,-7.1,2.8%,66.1%
CC(C)(C)NC(=O)NC(=O)CN1CCN(C(c2ccccc2)c2ccccc2)CC1,5.4,-1.8%,-2.7%,1.0,u,u
Cc1ccccc1C(=O)N1CCC(C(=O)Nc2ccc(S(=O)(=O)N3C(C)CCCC3C)cc2)CC1 (stereo unspecified),x,x,-2.7%,x,x,x
